Data reported in PubChem BioAssay (EPA / NIEHS).
Inconclusive results are not listed. Activity calls are given as the source filed them. The calls were made as follows: active = hit-call score of the fitted dose curve at least 0.9, where 1 is the maximum; inconclusive = response in the unintended direction; inactive = score below 0.9.

molecular target: rabbit Imidazoline 2 Central (I2C), CKB (gene 100009085) (UniProt P00567); experiment: NVS_ENZ_rabI2C: NovaScreen (NVS) Enzymatic Assay for rabbit Imidazoline 2 Central (I2C) (AID 2283228)
Sequence (P00567 whole entry, looked up): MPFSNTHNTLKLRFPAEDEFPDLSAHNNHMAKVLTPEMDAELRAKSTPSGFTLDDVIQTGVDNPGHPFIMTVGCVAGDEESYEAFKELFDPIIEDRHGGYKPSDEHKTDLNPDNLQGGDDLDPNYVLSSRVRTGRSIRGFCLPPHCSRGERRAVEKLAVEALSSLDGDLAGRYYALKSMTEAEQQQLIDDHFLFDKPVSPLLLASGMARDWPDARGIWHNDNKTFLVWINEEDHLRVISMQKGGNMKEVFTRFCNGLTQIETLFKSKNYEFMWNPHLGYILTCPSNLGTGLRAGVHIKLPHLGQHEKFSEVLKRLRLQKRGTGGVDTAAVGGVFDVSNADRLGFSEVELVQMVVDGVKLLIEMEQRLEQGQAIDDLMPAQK
How it was run: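 Rabbit brain membranes, cell-free; readout by filter-based scintillation counting 1.5 hours after dosing, loss of signal vs DMSO. Initial duplicate test at 25 uM, then concentration-response with 50 uM top concentration.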

Row | Structure (SMILES) | AC50 | outcome
1 | CC[C@H]1CC[C@H](NCc2cc3c(cc2OC)[C@H]2C[C@H]2C(=O)N3C)[C@H](c2ccccc2)N1 | 10.4 µM (active) | –
2 | O=c1[nH]c2ccc(S(=O)CCN3CCC(Cc4ccc(F)cc4)CC3)cc2o1 (stereo not drawn) | 6.76 µM (active) | –
3 | Fc1ccccc1[C@@H](F)COC1CCC(Nc2ncnc3[nH]ncc23)CC1 (stereo partly drawn) | – | inactive
4 | CCOC(=O)c1ccc(C2CCC(NC[C@H](O)COc3ccc(O)c(NS(C)(=O)=O)c3)CC2)cc1 (stereo partly drawn) | 23.4 µM (active) | –
5 | CCN(C(=O)c1cc(C)cc(OC[C@H](C)Nc2ccncc2)c1)C(C)C | – | inactive

molecular target: human Vascular Endothelial Growth Factor Receptor 2 (VEGFR2), KDR (gene 3791) (UniProt P35968); experiment: NVS_ENZ_hVEGFR2: NovaScreen (NVS) Enzymatic Assay for human Vascular Endothelial Growth Factor Receptor 2 (VEGFR2) (AID 2283230)
Sequence (P35968 whole entry, looked up): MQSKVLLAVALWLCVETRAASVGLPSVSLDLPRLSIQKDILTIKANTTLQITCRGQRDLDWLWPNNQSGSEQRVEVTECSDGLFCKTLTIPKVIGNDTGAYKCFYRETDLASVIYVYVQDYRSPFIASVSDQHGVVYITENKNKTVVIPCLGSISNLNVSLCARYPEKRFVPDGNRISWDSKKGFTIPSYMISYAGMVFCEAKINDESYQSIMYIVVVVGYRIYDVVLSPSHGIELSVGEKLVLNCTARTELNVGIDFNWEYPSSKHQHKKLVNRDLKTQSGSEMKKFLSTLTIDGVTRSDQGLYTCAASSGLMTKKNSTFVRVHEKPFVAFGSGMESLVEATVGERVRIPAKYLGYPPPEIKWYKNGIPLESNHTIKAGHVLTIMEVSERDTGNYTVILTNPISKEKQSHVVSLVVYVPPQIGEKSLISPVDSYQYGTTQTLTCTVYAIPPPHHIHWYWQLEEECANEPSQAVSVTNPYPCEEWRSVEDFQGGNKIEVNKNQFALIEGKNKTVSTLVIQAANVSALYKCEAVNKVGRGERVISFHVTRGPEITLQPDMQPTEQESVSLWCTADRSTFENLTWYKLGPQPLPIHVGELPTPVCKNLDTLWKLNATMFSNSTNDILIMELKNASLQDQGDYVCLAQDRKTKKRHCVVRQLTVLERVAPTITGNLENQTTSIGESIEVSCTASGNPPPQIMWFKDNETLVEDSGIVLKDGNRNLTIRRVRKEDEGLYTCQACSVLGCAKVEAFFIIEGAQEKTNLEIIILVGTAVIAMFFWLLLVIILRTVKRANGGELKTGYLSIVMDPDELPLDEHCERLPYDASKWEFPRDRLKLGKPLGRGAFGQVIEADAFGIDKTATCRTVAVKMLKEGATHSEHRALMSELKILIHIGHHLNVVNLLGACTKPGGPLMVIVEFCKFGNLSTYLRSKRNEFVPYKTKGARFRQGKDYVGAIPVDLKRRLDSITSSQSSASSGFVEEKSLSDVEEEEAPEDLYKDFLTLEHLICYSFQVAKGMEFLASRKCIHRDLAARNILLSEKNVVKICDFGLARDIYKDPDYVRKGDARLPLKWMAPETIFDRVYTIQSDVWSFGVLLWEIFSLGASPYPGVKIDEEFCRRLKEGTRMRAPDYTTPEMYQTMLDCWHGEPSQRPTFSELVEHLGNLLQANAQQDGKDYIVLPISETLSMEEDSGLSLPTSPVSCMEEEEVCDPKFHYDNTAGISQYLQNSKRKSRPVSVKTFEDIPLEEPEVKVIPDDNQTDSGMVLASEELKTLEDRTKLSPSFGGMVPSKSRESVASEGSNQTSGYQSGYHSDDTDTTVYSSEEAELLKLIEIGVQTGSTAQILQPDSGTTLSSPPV
How it was run: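 Cell-free recombinant VEGFR2 kinase, fluorescent substrate with electrophoretic mobility-shift separation; read 1 h after dosing. Screened at 25 uM in duplicate, hits to concentration-response up to 50 uM; loss-of-signal versus DMSO.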

Row | Structure (SMILES) | outcome | AC50
6 | Cn1c(=O)cc(Oc2ccc(F)cc2F)c2cnc(NCC(C)(C)O)nc21 | inactive | –
7 | CCOCCOCCOCCO | inactive | –
8 | CC(C)=CCC/C(C)=C\CO | inactive | –
9 | CCCCCCCCCCCCCCCO | inactive | –
10 | Fc1ccccc1[C@@H](F)COC1CCC(Nc2ncnc3[nH]ncc23)CC1 (stereo partly drawn) | – | 0.213 µM (active)
11 | On1ccccc1=S | inactive | –
12 | CCOc1cccc(-n2cc(C(=O)N3CCN(c4cc(C(=O)O)c5ccccc5c4)CC3)nc2-c2ccc(C)cc2)c1 | inactive | –
13 | CCOC(=O)COc1ccc2c(c1)CC(NCC(O)c1cccc(Cl)c1)CC2 (stereo not drawn) | inactive | –
14 | CCC(C)(C)C(=O)O[C@H]1C[C@@H](C)C=C2C=C[C@H](C)[C@H](CC[C@@H]3C[C@@H](O)CC(=O)O3)[C@H]21 | inactive | –
15 | C=CC(=C)CCC=C(C)C | inactive | –

molecular target: rat Constitutive Nitric Oxide Synthase (CNOS), Nos1 (gene 24598) (UniProt P29476); experiment: NVS_ENZ_rCNOS: NovaScreen (NVS) Enzymatic Assay for rat Constitutive Nitric Oxide Synthase (CNOS) (AID 2283236)
Sequence (P29476 whole entry, looked up): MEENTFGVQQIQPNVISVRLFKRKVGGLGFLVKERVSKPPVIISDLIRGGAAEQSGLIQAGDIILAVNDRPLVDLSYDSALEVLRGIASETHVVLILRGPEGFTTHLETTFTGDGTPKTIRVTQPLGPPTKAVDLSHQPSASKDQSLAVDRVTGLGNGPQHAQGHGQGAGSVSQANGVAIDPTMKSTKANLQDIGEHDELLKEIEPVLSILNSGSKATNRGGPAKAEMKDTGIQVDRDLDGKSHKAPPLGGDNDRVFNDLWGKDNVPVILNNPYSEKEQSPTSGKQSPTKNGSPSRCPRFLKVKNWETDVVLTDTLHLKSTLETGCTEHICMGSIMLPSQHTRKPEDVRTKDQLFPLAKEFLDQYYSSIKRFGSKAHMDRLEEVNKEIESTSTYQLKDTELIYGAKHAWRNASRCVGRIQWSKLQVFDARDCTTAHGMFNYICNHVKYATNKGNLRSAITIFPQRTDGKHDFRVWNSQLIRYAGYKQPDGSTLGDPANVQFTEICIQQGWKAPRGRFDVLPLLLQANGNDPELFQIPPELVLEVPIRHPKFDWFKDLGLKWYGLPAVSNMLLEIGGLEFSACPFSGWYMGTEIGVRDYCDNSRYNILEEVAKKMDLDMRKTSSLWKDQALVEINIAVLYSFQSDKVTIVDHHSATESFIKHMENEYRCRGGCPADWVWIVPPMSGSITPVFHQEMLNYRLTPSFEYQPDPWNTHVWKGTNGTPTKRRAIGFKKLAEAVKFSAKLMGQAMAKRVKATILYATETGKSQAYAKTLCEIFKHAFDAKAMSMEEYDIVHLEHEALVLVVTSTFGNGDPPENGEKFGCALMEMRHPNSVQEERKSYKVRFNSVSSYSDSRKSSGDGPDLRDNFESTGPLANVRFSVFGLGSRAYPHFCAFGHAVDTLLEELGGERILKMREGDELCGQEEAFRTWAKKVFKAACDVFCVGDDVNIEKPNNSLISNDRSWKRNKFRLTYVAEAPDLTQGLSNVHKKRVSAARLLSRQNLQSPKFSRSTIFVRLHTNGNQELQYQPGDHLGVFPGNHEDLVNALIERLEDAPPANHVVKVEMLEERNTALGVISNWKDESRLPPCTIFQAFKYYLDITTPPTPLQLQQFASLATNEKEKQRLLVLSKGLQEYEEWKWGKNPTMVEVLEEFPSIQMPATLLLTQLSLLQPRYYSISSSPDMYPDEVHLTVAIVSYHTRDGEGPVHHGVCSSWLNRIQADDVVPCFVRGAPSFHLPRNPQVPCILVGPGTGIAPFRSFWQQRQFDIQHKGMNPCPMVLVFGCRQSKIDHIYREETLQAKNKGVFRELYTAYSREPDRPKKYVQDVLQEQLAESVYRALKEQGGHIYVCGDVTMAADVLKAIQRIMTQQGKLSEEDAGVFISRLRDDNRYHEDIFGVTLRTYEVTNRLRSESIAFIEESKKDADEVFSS
How it was run: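 Enzyme activity in rat brain membrane preparation, read 1 h after dosing by filter-based radiometric scintillation counting. Primary screen in duplicate at 25 uM; actives (e.g., ≥30% inhibition) then run in concentration-response up to 50 uM.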

Row | Structure (SMILES) | outcome
16 | CC(C)=CCCC(C)=CC=O | inactive
17 | O=c1[nH]c2ccc(S(=O)CCN3CCC(Cc4ccc(F)cc4)CC3)cc2o1 (stereo not drawn) | inactive
18 | CC1=CC(=O)CC(C)(C)C1 | inactive
19 | CC(C)=CCCC(C)CCO (stereo not drawn) | inactive
20 | CC/C(=C\C(=N/O)C(N)=O)C(C)[N+](=O)[O-] (stereo not drawn) | inactive

molecular target: sheep Cyclooxygenase-1 (Cox1), PTGS1 (gene 443551) (UniProt P05979); experiment: NVS_ENZ_oCOX1: NovaScreen (NVS) Enzymatic Assay for sheep Cyclooxygenase-1 (Cox1) (AID 2283239);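 also: actives reduce cyclooxygenase activity so potencies are for inhibitors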
Sequence (P05979 whole entry, looked up): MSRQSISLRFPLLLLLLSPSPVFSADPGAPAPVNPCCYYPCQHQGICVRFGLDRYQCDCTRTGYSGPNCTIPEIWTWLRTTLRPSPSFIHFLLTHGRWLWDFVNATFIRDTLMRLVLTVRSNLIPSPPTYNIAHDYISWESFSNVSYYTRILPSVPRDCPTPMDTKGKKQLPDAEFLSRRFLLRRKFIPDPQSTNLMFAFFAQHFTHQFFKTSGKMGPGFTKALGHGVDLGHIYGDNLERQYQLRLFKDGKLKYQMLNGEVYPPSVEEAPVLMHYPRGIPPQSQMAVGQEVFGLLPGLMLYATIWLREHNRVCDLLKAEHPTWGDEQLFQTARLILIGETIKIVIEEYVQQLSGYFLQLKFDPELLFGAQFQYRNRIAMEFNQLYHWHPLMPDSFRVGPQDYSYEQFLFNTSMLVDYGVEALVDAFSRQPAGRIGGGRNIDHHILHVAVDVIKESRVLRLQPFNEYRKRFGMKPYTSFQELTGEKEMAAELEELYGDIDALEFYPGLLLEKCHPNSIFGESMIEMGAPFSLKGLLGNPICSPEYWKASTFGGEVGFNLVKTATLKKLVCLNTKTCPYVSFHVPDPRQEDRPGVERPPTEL
How it was run: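 Ovine seminal vesicle extract; absorbance (colorimetric) enzyme read-out at 0.66 h post-dose. Primary: single conc 25 uM, duplicate. Follow-up: concentration series on actives. Activity = signal loss vs DMSO baseline.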

Row | Structure (SMILES) | AC50 | outcome
21 | CC(C)=CCC/C(C)=C\CO | 25 µM (active) | –
22 | C[C@](N)(Cc1ccc(O)c(O)c1)C(=O)O | 2.33 µM (active) | –
23 | CCc1cc(SCc2sc(-c3ccc(C(F)(F)F)cc3)nc2CN2CCN(c3ccc(OC)cc3)CC2)ccc1OCC(=O)O | – | inactive
24 | CC(C)=CCCC(C)CCO (stereo not drawn) | 21.6 µM (active) | –
25 | Cc1ccc(C)c(O)c1 | – | inactive
26 | CCOC(=O)c1ccc(C2CCC(NC[C@H](O)COc3ccc(O)c(NS(C)(=O)=O)c3)CC2)cc1 (stereo partly drawn) | 15.2 µM (active) | –
27 | Nc1nc2ncc(CNc3ccc(C(=O)N[C@@H](CCC(=O)O)C(=O)O)cc3)nc2c(=O)[nH]1 | 11 µM (active) | –
28 | O=C(OC[C@H]1O[C@@H](OC(=O)c2cc(O)c(O)c(OC(=O)c3cc(O)c(O)c(O)c3)c2)[C@H](OC(=O)c2cc(O)c(O)c(OC(=O)c3cc(O)c(O)c(O)c3)c2)[C@@H](OC(=O)c2cc(O)c(O)c(OC(=O)c3cc(O)c(O)c(O)c3)c2)[C@@H]1OC(=O)c1cc(O)c(O)c(OC(=O)c2cc(O)c(O)c(O)c2)c1)c1cc(O)c(O)c(OC(=O)c2cc(O)c(O)c(O)c2)c1 | 4.31 µM (active) | –
29 | CCCCCCc1ccc(O)cc1O | 5.25 µM (active) | –

molecular target: bovine Dopamine Receptor (DR), Non-selective Binding, DRD1 (gene 281125) (UniProt Q95136); experiment: NVS_GPCR_bDR_NonSelective: NovaScreen (NVS) G Protein-Coupled Receptor Assay for bovine Dopamine Receptor (DR), Non-selective Binding (AID 2283241)
Sequence (Q95136 whole entry, looked up): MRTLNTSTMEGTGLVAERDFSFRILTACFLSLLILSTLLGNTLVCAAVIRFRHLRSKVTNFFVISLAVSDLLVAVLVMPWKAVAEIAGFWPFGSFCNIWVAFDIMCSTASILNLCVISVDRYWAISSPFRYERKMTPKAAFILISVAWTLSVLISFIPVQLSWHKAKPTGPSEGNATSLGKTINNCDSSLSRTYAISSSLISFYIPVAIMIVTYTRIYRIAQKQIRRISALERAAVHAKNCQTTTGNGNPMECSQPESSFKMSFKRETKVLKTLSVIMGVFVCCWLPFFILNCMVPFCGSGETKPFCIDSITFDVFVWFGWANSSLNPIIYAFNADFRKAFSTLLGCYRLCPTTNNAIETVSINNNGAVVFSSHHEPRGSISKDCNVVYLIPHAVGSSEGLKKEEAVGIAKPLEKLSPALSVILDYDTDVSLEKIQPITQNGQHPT
How it was run: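 Bovine striatal membranes; radioligand displacement read by filtration and scintillation counting 1 h after dosing, loss of signal vs DMSO. Screened in duplicate at 25 uM, then concentration-response for hits.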

Row | Structure (SMILES) | AC50
30 | O=c1[nH]c2ccc(S(=O)CCN3CCC(Cc4ccc(F)cc4)CC3)cc2o1 (stereo not drawn) | 6.78 µM (active)
31 | CCn1nc(Cc2ccccc2)cc1C1CCN(C[C@H]2C[C@H](N(C)[C@@H](C(=O)O)C(C)C)C[C@@H]2c2cccc(F)c2)CC1 | 18.6 µM (active)
32 | CCOC(=O)c1ccc(C2CCC(NC[C@H](O)COc3ccc(O)c(NS(C)(=O)=O)c3)CC2)cc1 (stereo partly drawn) | 1.24 µM (active)
33 | CCCN(C1CCN(C(=O)C2CCNCC2)CC1)[C@@H]1CCc2ccc(OC)cc2C1 | 8.91 µM (active)
